Our source for the Potency values is PubChem BioAssay (NCATS).

Activity calls are given as the source filed them. A call without a number means that no potency is given here. Calls come from the whole dose curve; as a rule, active = well fitted inhibition curve with a large enough effect; inconclusive = small, poorly fitted or top-dose-only effect; inactive = flat fitted curve, though single readings scatter.

The test has as its target Luciferin 4-monooxygenase (Photinus pyralis) (UniProt P08659). Kind of test: Primary firefly luciferase (FLuc) qHTS assay for identification of artifact compounds. (AID 1845220). Note: nearly all actives have a fitted effect of over 60% in size. The following applies: purified firefly luciferase, luminescence, 5 min; series mostly up to 54.1 µM. Put shortly:
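FLuc 10 nM; luciferin 10 uM; ATP 10 uM; Tris-acetate pH 7.6, Mg-acetate 10 mM; 15 min RT preincubation; 5 min reaction; luminescence.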
(In general: qHTS replaces the single test concentration by a dilution series.)
For the compound `NCc1c[nH]c(=S)n1C1CCc2c(F)cc(F)cc2C1` (configuration not stated), the Potency result is “inactive”. In the case of `CN(C)C/C=C/C(=O)Nc1ccc(C(=O)Nc2cccc(Nc3ncc(Cl)c(-c4c[nH]c5ccccc45)n3)c2)cc1`, the Potency entry is “inactive”. As for `CCC[C@@H]1C[C@@H](C(=O)N[C@@H]([C@H]2O[C@H](SC)[C@H](O)[C@@H](O)[C@@H]2O)[C@@H](C)O)N(C)C1`, the entry is “inactive”.

For `C[C@@H]1C[C@H](O[C@@H]2O[C@H](CO[C@@H]3OC[C@](O)(CO)[C@H]3O)[C@@H](O)[C@H](O)[C@H]2O)CC(C)(C)[C@H]1/C=C/[C@@H](C)O`, the Potency result was “inactive”. As for `O=C(NC[C@H](O)CN1CCc2ccccc2C1)c1cc(NC2COC2)ncn1`, the entry is “inactive”; as for `CC1(C)CC[C@]2(C(=O)O)CC[C@]3(C)C(=CCC4[C@@]5(C)C[C@H](O)[C@H](O[C@@H]6OC[C@H](O)[C@H](O)[C@H]6O)[C@@](C)(CO)C5CC[C@]43C)[C@@H]2C1` (some centres not stated), “inactive”.

On to `COc1cc(/C=C/C(=O)OC[C@H]2O[C@H](O[C@]3(CO)O[C@H](CO)[C@@H](O)[C@@H]3O)[C@H](O)[C@@H](O)[C@@H]2O)cc(OC)c1O`, for which the Potency entry was “inactive”. In the case of `CC1CCC2C(C(=O)O)=CC3CC(C)(C)CC132` (configuration not stated), the Potency entry was “inactive”. The value for `CCOc1c2c(c(OCC)c3ccccc13)C(=O)N(c1ccc(CC(=O)NS(=O)(=O)c3ccccc3)cc1)C2` was “inactive”. Turning to `OCC1OC(Oc2cc(O)c3c(c2)OC(c2ccc(O)cc2)C(O)C3)C(O)C1O` (configuration not stated), the Potency result is “inactive”. Regarding `COc1ccc(C(OC2OC(CO)C(O)C(O)C2O)C(C)O)cc1` (configuration not stated), the Potency entry was “inactive”.

In the case of `NC(=O)c1cccc(-c2cc(O)cc(OC(=O)NC3CCCCC3)c2)c1`, the Potency entry was “inactive”.
